Laboratory results as given in PubChem BioAssay (NCATS).
Values joined by “and” are separate entries in the source; they are usually repeats but may differ in a detail not shown here. Identical values can stand only once. Records with an inconclusive call do not appear. Active and inactive are the calls of the source. The call rests on the fitted dose curve; in most records, active means well fitted inhibition curve with a large enough effect; inconclusive means small, poorly fitted or top-dose-only effect; inactive means flat fitted curve, though single readings scatter. Peptide text beside a SMILES is read from it.
On the % scale 0 is the no-effect control and ±100 the full control effect.

Each compound was assayed on NIH3T3 (assay: Cytotoxic Profiling of Annotated Libraries Using Quantitative High-Throughput Screening (AID 1296008; further: nearly all actives have a fitted effect of over 60% in size)). Conditions: Five cell lines viability, CellTiter-Glo ATP luminescence, 48-72 h; max response: stronger effect = lower value.
Summary of the method: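 Compounds were pin-transferred onto cells and incubated 48 or 72 hr at 37 degree Celsius, 95% humidity. CellTiter-Glo was added, plates sat 10 min at room temperature, then ATP-coupled luminescence was imaged as the viability read-out.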
For `Cc1cc2cc3c(C)cc(=O)oc3c(C)c2o1`, the max response was -1.93% (inactive) and the outcome was “inactive”. In the case of `CN(C)[C@@H](CCOc1cccc2ccccc12)c1ccccc1`, the max response is reported as -1.45% (inactive) and -13.3% (inactive). For `COc1ccc2cc([C@H](C)C(=O)O)ccc2c1`, the max response was 2.8% (inactive) and -7.1% (inactive) and the outcome was “inactive”. With `COc1cc(C(C)=O)ccc1OCCCN1CCC(c2noc3cc(F)ccc23)CC1` the max response was -2.71% (inactive) and the outcome was “inactive”. With `Cc1ccc(C)c(OCCCC(C)(C)C(=O)O)c1` the max response was -1.31% (inactive) and 0.244% (inactive). In the case of `CCC[C@@H]1C[C@@H](C(=O)N[C@@H]([C@H]2O[C@H](SC)[C@H](O)[C@@H](O)[C@H]2O)[C@@H](C)O)N(C)C1`, the max response is reported as -4.88% (inactive) and -7.89% (inactive). With `Clc1ccc(C(Cn2ccnc2)OCc2ccc(Sc3ccccc3)cc2)c(Cl)c1` (stereo not drawn) the max response was -3.29% (inactive) and the outcome was “inactive”. With `CS(=O)(=O)OCCCCOS(C)(=O)=O` the max response was -7.8% (inactive) and -0.608% (inactive). `CC(=O)NC[C@H]1CN(c2ccc(N3CCOCC3)c(F)c2)C(=O)O1` was tested, and the max response was -16% (inactive) and 2.14% (inactive). In the case of `CC1=C(C)C(=O)C(C(CCCCCC(=O)O)c2ccccc2)=C(C)C1=O` (stereo not drawn), the max response is reported as 2.25% (inactive) and the outcome is reported as “inactive”. `COc1cc2nc(N3CCN(C(=O)C4CCCO4)CC3)nc(N)c2cc1OC` (stereo not drawn) was tested, and the max response was -4.15% (inactive) and -2.16% (inactive). `CCC1=C(C)CN(C(=O)NCCc2ccc(S(=O)(=O)NC(=O)NC3CCC(C)CC3)cc2)C1=O` (stereo not drawn) was tested, and the max response was 0.91% (inactive) and the outcome was “inactive”. For `Clc1ccc(C(Cn2ccnc2)OCc2c(Cl)cccc2Cl)c(Cl)c1` (stereo not drawn), the max response was -3.81% (inactive) and -0.381% (inactive) and the outcome was “inactive”. For `O=C(O)CCNC(=O)c1ccc(N=Nc2ccc(O)c(C(=O)O)c2)cc1`, the outcome was “inactive”. For `Cc1nc(-c2ccc(OCC(C)C)c(C#N)c2)sc1C(=O)O`, the max response was 4.8% (inactive) and the outcome was “inactive”. With `Cc1c(C(=O)NN2CCCCC2)nn(-c2ccc(Cl)cc2Cl)c1-c1ccc(Cl)cc1` the max response was 0.216% (inactive) and the outcome was “inactive”. With `Cn1c(NCCN(CCO)CCCc2ccc([N+](=O)[O-])cc2)cc(=O)n(C)c1=O` the max response was 4.21% (inactive) and -8.98% (inactive). For `CCN(CCO)CCCC(C)Nc1ccnc2cc(Cl)ccc12` (stereo not drawn), the max response was -2.56% (inactive) and the outcome was “inactive”. `CN(C)C(=O)COC(=O)Cc1ccc(OC(=O)c2ccc(N=C(N)N)cc2)cc1` was tested, and the max response was 2.87% (inactive) and the outcome was “inactive”. In the case of `CC(=O)Nc1ccc(O)cc1`, the max response is reported as -5.84% (inactive) and the outcome is reported as “inactive”. `COC1=C(OC)C(=O)C(CCCCCCCCCCO)=C(C)C1=O` was tested, and the max response was 4.9% (inactive) and the outcome was “inactive”. With `COC(=O)[C@H](Cc1ccccc1)NC(=O)[C@@H](N)CC(=O)O` (H-Asp-Phe-OMe) the max response was -5.4% (inactive) and -2.3% (inactive). `CC1(C)CCC(C)(C)c2cc(NC(=O)c3ccc(C(=O)O)cc3)ccc21` was tested, and the max response was -2.77% (inactive) and the outcome was “inactive”. With `COC(=O)C1=C(C)NC(C)=C(C(=O)OCCCN2CCC(c3ccccc3)(c3ccccc3)CC2)C1c1cccc([N+](=O)[O-])c1` (stereo not drawn) the outcome was “inactive”. With `O=C(NCC1CCCCN1)c1cc(OCC(F)(F)F)ccc1OCC(F)(F)F` (stereo not drawn) the max response was -7.85% (inactive). For `CCCS(=O)c1ccc2nc(NC(=O)OC)[nH]c2c1` (stereo not drawn), the max response was -29.9% (inactive). `O=C(NC(Cc1cc(=O)[nH]c2ccccc12)C(=O)O)c1ccc(Cl)cc1` (stereo not drawn) was tested, and the outcome was “inactive”. With `CN(c1nccc(=O)[nH]1)C1CCN(c2nc3ccccc3n2Cc2ccc(F)cc2)CC1` the max response was 0.52% (inactive) and 4.28% (inactive) and the outcome was “inactive”. `Cc1cc2c(s1)Nc1ccccc1N=C2N1CCN(C)CC1` was tested, and the outcome was “inactive”. For `CC1=C(C(=O)O)N2C(=O)[C@@H](NC(=O)[C@H](N)C3=CCC=CC3)[C@H]2SC1`, the outcome was “inactive”. In the case of `Cc1cc(=O)oc2cc(O)ccc12`, the max response is reported as -7.66% (inactive) and -0.637% (inactive). In the case of `CN(C)c1ccc(O)c2c1C[C@H]1C[C@H]3[C@H](N(C)C)C(=O)C(C(N)=O)=C(O)[C@@]3(O)C(=O)C1=C2O`, the max response is reported as -2.91% (inactive) and the outcome is reported as “inactive”. In the case of `Cc1cccc(CN2CCN(C(c3ccccc3)c3ccc(Cl)cc3)CC2)c1` (stereo not drawn), the max response is reported as 3.98% (inactive) and 1.14% (inactive). With `Cc1ncc([N+](=O)[O-])n1CC(C)O` (stereo not drawn) the max response was 2.47% (inactive) and the outcome was “inactive”. `CNC[C@H](O)c1ccc(O)c(O)c1` was tested, and the outcome was “inactive”. For `COC(=O)N[C@H](C(=O)N[C@@H](Cc1ccccc1)[C@@H](O)CN(Cc1ccc(-c2ccccn2)cc1)NC(=O)[C@@H](NC(=O)OC)C(C)(C)C)C(C)(C)C`, the max response was 0.751% (inactive) and -1.44% (inactive).
